# Assay results: publication PMC7862700, “An all-to-all approach to the identification of sequence-specific readers for epigenetic DNA modifications on cytosine”
# How the values were obtained:
# Test in all cases: DAPPL (digital affinity profiling via proximity ligation, sequencing); 10 mM Tris-HCl pH 7.5, 50 mM NaCl, 1 mM DTT, 4% glycerol, room temperature, 30 min; GST-TFs on glutathione beads, 16-mer random dsDNA library, 0.1% formaldehyde crosslink after washing; high values mean tight binding
# [1] = target: T1, FLI1 (Homo sapiens, UniProt Q01543 1-452); conditions: protein: recombinant; tags: N-terminal GST; dsDNA, one strand shown
# T1 sequence: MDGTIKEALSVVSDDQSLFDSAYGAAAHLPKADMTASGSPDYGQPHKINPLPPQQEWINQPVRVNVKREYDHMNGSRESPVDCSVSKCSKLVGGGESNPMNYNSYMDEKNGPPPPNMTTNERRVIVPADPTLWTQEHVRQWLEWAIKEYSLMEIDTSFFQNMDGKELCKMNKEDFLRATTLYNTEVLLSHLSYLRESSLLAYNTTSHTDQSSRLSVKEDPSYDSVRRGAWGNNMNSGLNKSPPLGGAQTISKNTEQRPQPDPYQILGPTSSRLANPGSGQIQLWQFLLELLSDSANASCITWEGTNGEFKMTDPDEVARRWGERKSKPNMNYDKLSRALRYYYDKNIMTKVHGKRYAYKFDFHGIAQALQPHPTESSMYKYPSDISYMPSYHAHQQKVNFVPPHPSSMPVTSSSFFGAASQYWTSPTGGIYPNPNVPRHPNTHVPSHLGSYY
# Outline: (§1)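 GST fusions of human transcription factors were expressed in yeast and captured with glutathione beads. Once given DNA barcodes and pooled alongside a tag-only sample, they were incubated for 30 min at room temperature with 200 nmole of a random double-stranded 16-mer DNA library in Tris/NaCl/DTT/glycerol buffer, then washed, crosslinked (0.1% formaldehyde), proximity-ligated, PCR-amplified and sequenced on an Illumina NextSeq500. The binding signal of each hexamer is its read frequency for a factor divided by its frequency for the tag-only sample.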
# [2] = target: T2, ELK1 (Homo sapiens, UniProt P19419 1-428); conditions: protein: recombinant; tags: N-terminal GST; dsDNA, one strand shown
# T2 sequence: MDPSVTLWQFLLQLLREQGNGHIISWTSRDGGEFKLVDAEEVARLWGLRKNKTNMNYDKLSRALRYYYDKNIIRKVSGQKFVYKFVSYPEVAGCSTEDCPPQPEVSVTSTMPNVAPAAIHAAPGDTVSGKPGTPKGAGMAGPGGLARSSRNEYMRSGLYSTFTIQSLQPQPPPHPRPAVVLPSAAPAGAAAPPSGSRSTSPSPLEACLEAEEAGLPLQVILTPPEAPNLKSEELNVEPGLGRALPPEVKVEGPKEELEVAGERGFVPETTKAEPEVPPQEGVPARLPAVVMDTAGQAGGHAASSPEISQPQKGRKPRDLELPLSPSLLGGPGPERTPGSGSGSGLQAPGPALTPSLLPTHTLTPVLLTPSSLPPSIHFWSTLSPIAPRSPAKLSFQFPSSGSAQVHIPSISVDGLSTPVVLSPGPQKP
# Outline: as §1
# [3] = target: T3, GABPA (Homo sapiens, UniProt Q06546 1-454); conditions: protein: recombinant; tags: N-terminal GST; dsDNA, one strand shown
# T3 sequence: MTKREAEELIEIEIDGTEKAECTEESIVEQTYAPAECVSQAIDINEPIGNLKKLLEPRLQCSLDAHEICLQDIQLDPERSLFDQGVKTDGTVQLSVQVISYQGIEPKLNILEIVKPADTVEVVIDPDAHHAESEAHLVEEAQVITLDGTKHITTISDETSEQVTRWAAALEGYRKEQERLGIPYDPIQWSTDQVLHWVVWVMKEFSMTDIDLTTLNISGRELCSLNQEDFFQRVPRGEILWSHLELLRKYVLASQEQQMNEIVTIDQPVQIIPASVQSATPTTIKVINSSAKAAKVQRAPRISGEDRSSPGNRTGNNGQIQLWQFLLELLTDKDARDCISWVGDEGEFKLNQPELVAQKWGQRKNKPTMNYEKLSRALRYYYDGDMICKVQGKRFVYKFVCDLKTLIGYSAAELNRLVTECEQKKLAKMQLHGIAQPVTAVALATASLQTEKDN
# Outline: as §1
# [4] = target: T4, ERG (Homo sapiens, UniProt P11308 1-479); conditions: protein: recombinant; tags: N-terminal GST; dsDNA, one strand shown
# T4 sequence: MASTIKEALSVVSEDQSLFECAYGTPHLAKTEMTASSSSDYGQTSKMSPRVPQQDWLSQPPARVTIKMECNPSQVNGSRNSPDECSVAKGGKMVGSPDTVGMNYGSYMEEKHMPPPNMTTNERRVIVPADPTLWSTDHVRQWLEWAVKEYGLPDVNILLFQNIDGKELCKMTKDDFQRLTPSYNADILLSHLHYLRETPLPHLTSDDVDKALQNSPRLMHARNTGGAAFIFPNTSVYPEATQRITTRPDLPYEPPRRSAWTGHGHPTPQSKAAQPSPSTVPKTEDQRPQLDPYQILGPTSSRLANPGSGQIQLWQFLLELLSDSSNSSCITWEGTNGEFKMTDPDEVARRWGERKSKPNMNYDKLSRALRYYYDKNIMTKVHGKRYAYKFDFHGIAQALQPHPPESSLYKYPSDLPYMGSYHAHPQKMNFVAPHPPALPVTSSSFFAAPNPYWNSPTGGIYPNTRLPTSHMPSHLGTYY
# Outline: as §1
# [5] = target: ELF1 (Homo sapiens, UniProt P32519 1-619); conditions: protein: recombinant; tags: N-terminal GST; dsDNA, one strand shown
# Chain of ELF1 (P32519 whole entry): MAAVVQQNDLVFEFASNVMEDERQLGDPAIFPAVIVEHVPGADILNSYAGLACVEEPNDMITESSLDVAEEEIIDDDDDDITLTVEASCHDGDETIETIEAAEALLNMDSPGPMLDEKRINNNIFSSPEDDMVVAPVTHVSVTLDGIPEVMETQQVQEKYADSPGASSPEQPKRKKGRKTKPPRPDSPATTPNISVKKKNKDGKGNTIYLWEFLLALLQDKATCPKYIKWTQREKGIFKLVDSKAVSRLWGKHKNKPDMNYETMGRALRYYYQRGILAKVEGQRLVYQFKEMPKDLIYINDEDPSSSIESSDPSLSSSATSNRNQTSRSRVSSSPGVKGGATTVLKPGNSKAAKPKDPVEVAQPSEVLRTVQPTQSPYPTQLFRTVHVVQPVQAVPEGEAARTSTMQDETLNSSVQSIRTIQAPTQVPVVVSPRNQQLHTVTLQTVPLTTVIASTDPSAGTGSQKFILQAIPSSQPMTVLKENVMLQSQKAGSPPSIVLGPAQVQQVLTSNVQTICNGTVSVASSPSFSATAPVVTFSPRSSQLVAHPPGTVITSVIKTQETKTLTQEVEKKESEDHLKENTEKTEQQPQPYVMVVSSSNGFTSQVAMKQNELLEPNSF
# Outline: as §1
# [6] = target: T5, EHF (Homo sapiens, UniProt Q9NZC4 1-300); conditions: protein: recombinant; tags: N-terminal GST; dsDNA, one strand shown
# T5 sequence: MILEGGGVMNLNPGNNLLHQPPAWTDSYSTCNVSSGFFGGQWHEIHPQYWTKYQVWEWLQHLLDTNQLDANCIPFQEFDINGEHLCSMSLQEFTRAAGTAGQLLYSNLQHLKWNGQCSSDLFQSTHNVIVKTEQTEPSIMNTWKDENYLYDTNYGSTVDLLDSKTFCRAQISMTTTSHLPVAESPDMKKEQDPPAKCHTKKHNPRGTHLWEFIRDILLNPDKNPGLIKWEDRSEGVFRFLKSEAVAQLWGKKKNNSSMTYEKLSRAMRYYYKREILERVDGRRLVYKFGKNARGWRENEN
# Outline: as §1
# [7] = target: SPI1 (Homo sapiens, UniProt P17947 1-270); conditions: protein: recombinant; tags: N-terminal GST; dsDNA, one strand shown
# Outline: as §1
# [8] = target: SPIB (Homo sapiens, UniProt Q01892 1-262); conditions: protein: recombinant; tags: N-terminal GST; dsDNA, one strand shown
# Chain of SPIB (Q01892 whole entry): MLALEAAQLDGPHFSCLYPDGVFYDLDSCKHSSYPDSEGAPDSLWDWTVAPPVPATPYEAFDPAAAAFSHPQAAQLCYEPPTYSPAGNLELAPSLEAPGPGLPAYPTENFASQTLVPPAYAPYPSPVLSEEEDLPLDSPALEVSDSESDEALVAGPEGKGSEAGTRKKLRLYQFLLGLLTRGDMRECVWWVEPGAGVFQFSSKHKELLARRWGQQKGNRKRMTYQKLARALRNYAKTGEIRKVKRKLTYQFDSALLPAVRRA
# Outline: as §1
# [9] = target: T6, ELK3 (Homo sapiens, UniProt P41970 1-407); conditions: protein: recombinant; tags: N-terminal GST; dsDNA, one strand shown
# T6 sequence: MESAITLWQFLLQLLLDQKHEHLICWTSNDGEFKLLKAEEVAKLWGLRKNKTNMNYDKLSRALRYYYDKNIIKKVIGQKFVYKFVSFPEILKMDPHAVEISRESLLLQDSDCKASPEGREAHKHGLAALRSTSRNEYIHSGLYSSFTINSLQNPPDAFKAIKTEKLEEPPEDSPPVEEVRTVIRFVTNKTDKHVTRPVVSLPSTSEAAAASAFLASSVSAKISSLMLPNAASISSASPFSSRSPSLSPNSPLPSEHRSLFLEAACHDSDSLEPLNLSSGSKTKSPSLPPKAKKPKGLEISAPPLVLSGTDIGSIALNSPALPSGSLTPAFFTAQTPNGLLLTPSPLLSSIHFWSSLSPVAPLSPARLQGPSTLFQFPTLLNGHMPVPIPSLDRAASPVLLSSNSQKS
# Outline: as §1
# [10] = target: T7, FEV (Homo sapiens, UniProt Q99581 1-238); conditions: protein: recombinant; tags: N-terminal GST; dsDNA, one strand shown
# T7 sequence: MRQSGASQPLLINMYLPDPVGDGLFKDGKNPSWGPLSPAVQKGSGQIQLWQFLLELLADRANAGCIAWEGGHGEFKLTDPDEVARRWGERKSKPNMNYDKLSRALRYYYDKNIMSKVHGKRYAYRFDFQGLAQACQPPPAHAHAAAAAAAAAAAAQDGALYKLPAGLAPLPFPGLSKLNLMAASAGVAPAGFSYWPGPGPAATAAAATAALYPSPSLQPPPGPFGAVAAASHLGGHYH
# Outline: as §1
# [11] = target: ETV5 (Homo sapiens, UniProt P41161 1-510); conditions: protein: recombinant; tags: N-terminal GST; dsDNA, one strand shown
# Chain of ETV5 (P41161 whole entry): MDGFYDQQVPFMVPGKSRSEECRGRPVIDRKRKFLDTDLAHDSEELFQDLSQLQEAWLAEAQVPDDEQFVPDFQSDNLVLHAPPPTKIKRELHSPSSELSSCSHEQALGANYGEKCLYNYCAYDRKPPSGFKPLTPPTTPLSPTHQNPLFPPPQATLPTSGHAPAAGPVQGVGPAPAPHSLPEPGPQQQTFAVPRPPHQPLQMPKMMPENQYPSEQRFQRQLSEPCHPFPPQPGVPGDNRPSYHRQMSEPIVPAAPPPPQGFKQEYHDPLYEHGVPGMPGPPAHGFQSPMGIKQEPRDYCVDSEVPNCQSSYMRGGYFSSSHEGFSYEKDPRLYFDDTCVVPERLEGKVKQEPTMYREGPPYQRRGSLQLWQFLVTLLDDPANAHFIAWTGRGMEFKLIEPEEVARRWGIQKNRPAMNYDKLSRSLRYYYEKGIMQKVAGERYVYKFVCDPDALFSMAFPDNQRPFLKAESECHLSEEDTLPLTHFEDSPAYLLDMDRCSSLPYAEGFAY
# Outline: as §1
# [12] = target: HSF1 (Homo sapiens, UniProt Q00613 1-529); conditions: protein: recombinant; tags: N-terminal GST; chain copies: 3; dsDNA, one strand shown
# Chain of HSF1 (Q00613 whole entry): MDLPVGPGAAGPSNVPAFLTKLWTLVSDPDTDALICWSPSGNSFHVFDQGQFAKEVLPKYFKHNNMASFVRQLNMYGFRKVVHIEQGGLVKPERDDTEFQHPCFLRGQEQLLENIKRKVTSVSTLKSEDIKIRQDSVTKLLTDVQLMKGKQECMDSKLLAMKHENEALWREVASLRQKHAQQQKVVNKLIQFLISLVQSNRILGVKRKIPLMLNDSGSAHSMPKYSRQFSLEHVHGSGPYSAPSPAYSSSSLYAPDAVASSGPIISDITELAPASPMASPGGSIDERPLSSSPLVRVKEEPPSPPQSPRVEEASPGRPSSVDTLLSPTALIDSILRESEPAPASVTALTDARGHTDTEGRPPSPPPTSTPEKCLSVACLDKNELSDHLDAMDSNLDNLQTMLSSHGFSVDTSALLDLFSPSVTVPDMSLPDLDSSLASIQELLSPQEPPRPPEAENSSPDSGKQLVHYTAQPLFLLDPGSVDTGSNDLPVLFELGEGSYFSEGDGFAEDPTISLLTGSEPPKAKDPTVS
# Outline: as §1
# [13] = target: T8, SPIC (Homo sapiens, UniProt Q8N5J4 1-248); conditions: protein: recombinant; tags: N-terminal GST; dsDNA, one strand shown
# T8 sequence: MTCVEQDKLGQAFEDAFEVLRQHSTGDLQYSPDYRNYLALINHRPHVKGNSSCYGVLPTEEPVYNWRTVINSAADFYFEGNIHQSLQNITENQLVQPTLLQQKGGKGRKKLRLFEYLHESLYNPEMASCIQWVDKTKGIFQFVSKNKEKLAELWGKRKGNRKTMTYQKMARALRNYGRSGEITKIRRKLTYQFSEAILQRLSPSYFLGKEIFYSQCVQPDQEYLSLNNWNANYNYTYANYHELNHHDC
# Outline: as §1
# [14] = target: ELF4 (Homo sapiens, UniProt Q99607 1-663); conditions: protein: recombinant; tags: N-terminal GST; dsDNA, one strand shown
# Chain of ELF4 (Q99607 whole entry): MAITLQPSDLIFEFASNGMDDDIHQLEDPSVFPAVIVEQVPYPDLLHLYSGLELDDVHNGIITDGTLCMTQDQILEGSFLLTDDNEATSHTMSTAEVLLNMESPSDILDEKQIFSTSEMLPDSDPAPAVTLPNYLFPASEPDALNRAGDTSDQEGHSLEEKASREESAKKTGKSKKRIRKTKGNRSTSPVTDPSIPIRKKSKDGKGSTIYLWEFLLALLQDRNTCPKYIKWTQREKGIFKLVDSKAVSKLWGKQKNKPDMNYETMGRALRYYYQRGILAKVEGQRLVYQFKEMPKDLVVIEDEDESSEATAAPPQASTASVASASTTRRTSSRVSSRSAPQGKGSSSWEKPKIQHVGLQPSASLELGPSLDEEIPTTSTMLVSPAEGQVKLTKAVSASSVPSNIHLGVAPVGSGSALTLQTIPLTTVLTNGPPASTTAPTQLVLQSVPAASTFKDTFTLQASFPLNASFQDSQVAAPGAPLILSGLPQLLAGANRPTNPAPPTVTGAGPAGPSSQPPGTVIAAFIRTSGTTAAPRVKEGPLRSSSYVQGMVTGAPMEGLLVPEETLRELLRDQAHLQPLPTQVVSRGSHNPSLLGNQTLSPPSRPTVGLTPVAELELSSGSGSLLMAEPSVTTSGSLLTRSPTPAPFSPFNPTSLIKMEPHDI
# Outline: as §1
# [15] = target: T9, ELK4 (Homo sapiens, UniProt P28324-2 1-405); conditions: protein: recombinant; tags: N-terminal GST; dsDNA, one strand shown
# T9 sequence: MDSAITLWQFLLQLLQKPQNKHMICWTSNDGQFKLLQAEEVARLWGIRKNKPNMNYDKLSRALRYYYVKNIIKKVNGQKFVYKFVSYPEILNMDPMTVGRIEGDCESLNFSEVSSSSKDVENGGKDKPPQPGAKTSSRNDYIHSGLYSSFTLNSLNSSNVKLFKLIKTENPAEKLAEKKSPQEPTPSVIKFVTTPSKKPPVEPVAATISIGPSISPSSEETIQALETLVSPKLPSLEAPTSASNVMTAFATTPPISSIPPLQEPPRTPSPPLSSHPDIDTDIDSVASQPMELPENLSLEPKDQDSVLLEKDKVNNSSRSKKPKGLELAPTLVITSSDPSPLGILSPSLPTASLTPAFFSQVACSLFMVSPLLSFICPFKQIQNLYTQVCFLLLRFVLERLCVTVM
# Outline: as §1
# [16] = target: T10, ETV2 (Homo sapiens, UniProt O00321 1-342); conditions: protein: recombinant; tags: N-terminal GST; dsDNA, one strand shown
# T10 sequence: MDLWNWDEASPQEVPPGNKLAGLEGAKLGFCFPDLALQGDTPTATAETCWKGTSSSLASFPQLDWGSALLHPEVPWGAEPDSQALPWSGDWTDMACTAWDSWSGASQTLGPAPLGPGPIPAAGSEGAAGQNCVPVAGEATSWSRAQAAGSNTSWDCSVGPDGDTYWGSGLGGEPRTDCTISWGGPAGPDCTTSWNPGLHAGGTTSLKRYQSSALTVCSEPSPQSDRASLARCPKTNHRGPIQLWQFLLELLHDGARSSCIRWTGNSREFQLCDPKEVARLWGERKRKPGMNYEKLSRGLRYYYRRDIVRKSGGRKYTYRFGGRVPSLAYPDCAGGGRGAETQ
# Outline: as §1
# [17] = target: T11, ELF3 (Homo sapiens, UniProt P78545 1-371); conditions: protein: recombinant; tags: N-terminal GST; dsDNA, one strand shown
# T11 sequence: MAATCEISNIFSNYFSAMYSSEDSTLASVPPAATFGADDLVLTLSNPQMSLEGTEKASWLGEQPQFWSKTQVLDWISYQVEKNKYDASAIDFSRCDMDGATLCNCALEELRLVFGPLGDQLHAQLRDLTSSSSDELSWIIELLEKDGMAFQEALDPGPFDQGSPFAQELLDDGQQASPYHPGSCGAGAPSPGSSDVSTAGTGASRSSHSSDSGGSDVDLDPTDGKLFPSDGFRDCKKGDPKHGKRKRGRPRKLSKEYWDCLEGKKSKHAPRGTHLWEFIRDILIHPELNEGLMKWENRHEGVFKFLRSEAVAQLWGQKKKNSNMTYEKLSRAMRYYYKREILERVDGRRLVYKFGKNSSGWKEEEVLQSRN
# Outline: as §1
# [18] = target: CRX (Homo sapiens, UniProt O43186 1-299); conditions: protein: recombinant; tags: N-terminal GST; dsDNA, one strand shown
# Chain of CRX (O43186 whole entry): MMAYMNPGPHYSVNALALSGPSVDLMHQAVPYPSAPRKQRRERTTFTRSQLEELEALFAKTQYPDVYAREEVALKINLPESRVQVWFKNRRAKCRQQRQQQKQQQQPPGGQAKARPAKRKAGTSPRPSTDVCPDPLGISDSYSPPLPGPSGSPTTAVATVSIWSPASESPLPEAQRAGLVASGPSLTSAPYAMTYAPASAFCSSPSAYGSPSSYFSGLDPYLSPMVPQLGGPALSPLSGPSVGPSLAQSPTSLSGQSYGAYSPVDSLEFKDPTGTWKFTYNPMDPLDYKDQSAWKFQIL
# Outline: as §1
# [19] = target: ETV1 (Homo sapiens, UniProt P50549 1-477); conditions: protein: recombinant; tags: N-terminal GST; dsDNA, one strand shown
# Chain of ETV1 (P50549 whole entry): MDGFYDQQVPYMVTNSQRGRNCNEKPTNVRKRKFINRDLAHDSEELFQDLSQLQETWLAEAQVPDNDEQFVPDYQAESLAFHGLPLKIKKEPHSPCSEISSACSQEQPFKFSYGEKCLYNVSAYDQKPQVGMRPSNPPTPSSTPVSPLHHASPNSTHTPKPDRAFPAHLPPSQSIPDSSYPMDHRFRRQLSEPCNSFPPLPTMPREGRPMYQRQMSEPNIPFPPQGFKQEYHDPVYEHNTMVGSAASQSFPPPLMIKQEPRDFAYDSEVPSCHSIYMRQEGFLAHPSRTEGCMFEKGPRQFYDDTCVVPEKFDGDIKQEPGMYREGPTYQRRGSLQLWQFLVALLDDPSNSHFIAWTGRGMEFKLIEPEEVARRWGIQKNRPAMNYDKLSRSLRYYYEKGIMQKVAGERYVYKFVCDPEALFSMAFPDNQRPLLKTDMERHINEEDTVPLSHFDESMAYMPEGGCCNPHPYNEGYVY
# Outline: as §1
sequence,measurement,setting,value
TTTAAT,binding signal,[1],"1.4 fold enrichment (6-mer frequency, TF over GST control)"
same,binding signal,[2],"1.28 fold enrichment (6-mer frequency, TF over GST control)"
same,binding signal,[3],"1.29 fold enrichment (6-mer frequency, TF over GST control)"
same,binding signal,[4],"1.27 fold enrichment (6-mer frequency, TF over GST control)"
same,binding signal,[5],"1.29 fold enrichment (6-mer frequency, TF over GST control)"
same,binding signal,[6],"1.35 fold enrichment (6-mer frequency, TF over GST control)"
same,binding signal,[7],"1.23 fold enrichment (6-mer frequency, TF over GST control)"
same,binding signal,[8],"1.35 fold enrichment (6-mer frequency, TF over GST control)"
same,binding signal,[9],"1.36 fold enrichment (6-mer frequency, TF over GST control)"
same,binding signal,[10],"1.26 fold enrichment (6-mer frequency, TF over GST control)"
same,binding signal,[11],"1.32 fold enrichment (6-mer frequency, TF over GST control)"
same,binding signal,[12],"2.06 fold enrichment (6-mer frequency, TF over GST control)"
same,binding signal,[13],"1.25 fold enrichment (6-mer frequency, TF over GST control)"
same,binding signal,[14],"1.32 fold enrichment (6-mer frequency, TF over GST control)"
same,binding signal,[15],"1.35 fold enrichment (6-mer frequency, TF over GST control)"
same,binding signal,[16],"1.06 fold enrichment (6-mer frequency, TF over GST control)"
same,binding signal,[17],"1.3 fold enrichment (6-mer frequency, TF over GST control)"
same,binding signal,[18],"3.28 fold enrichment (6-mer frequency, TF over GST control)"
same,binding signal,[19],"1.34 fold enrichment (6-mer frequency, TF over GST control)"
